Laboratory results reported in PubChem BioAssay (NCI).
Compounds without any hit were thinned out: in the full panel of roughly 83,000, 20% have a hit.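 Values shown are percent growth following 48 h exposure of cells in 96-well plates to a single concentration of compound; below 10 was considered active.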 A number with no mark means an inactive call.

The compounds below were run on NCI-H522 lung (assay: NCI-60 one-dose screen, 48 h (100 = growth as untreated, 0 = no growth, -100 = all killed)). Details: 10 µM unless noted.

| SMILES | growth [%] |
| --- | --- |
| CCN(CC)CCCC(C)Nc1c2ccc(Cl)cc2nc2ccc(O)cc12 (centres undefined) | 37 |
| Cc1ccc(-c2cc3c(cc2O)C2CCCCC2(N2CCOCC2)O3)cc1 (centres undefined) | 82.7 |
| CNC(=O)NCC1OC(n2cnc3c(NC(=O)Nc4ccccc4)ncnc32)C(O[Si](C)(C)C(C)(C)C)C1CC(=O)N(C)OC (centres undefined) | 65.9 |
| COc1cc(/C=C/C(=O)c2cccc(-n3cc(-c4ccccc4)[nH]c3=O)c2)ccc1O | 26.2 |
| CC(=O)OC1CCC2(C)C(=CC3C4CCC(=O)C4(C)CCC32)C1 (centres undefined) | 96.9 |
| O=C(Nc1ccccc1-c1nc2ccccc2c(=O)[nH]1)c1cc2ccccc2[nH]1 | 78.8 |
| CC(=O)OC[C@H]1OC(Sc2sc(C(=O)c3ccc(Br)cc3)c(N)c2-c2nc3ccccc3s2)[C@H](OC(C)=O)[C@@H](OC(C)=O)[C@@H]1OC(C)=O (some centres undefined) | 63.8 |
| O=C(COc1ccc(/C=C2\Oc3ccccc3C2=O)cc1)c1ccc(Cl)cc1 | 96.1 |
| C=CC(=O)Nc1cccc(Oc2nccc(Nc3nnc(C4CC4)s3)n2)c1 | 86.8 |
| O=C(NC(CSSCC(NC(=O)c1ccccc1)C(=O)O)C(=O)O)c1ccccc1 (centres undefined) | 92.4 |
| CC(C)(C)c1ccc(/C=C/C(=O)Nc2ccc(O)cc2)cc1 | 26.4 |
| CCOc1c(C#N)nnc2c(C#N)c(NC(=O)c3ccccc3)nn12 | 95 |
| COc1ccc(N=C(c2ccccc2)C2C(=O)c3ccccc3C2=O)cc1 | 67 |
| COc1ccc(-c2nc(SCCC(C)C)nc(N/N=C\c3ccccc3O)c2C#N)cc1 | 84.6 |
